Menin-MLL TR inh: qHTS Assay for Inhibitors Targeting the Menin-MLL Interaction in MLL Related Leukemias: Competition With Texas Red Labeled MLL-derived Mutant Peptide. O00255. Menin + Texas Red MLL mutant peptide, fluorescence polarization. Potency, µM (top dose mostly 61.6 µM), inactives show at the highest dose FP activity change, negative = inhibition, usual class: inhibitors. 0.23% of 270,000 active. AID 1768, 2009; active means well fitted inhibition curve with a large enough effect in the polarisation, with a control signal flat, not every such curve was filed as active; inconclusive means small, poorly fitted or top-dose-only effect, or effect the other way, or a change in a side signal; inactive means no such curve, though single readings can be large or run the other way; the % refers to the polarisation; further: potency means the concentration at half of the fitted maximal effect; % of control where 0% means no effect
RGS12 GoLoco inh: qHTS Assay for Inhibitors of RGS12 GoLoco Motif Activity (Red Fluorophore); Guanine nucleotide-binding protein G(i) subunit alpha-1 (Homo sapiens), P63096; Gai1:RGS12 GoLoco peptide FP, rhodamine, 10 min; Potency, µM (top dose mostly 61.6 µM), for the others: at the top dose activity, negative = inhibition, actives largely listed as inhibitors; 0.44% of 230,000 active; AID 880, 2007; active means well fitted inhibition curve with a large enough effect, not every such curve was filed as active; inactive means no such curve, though single readings can be large or run the other way; further: potency means the concentration at half of the fitted maximal effect; on the % scale 0 is the no-effect control and ±100 the full control effect; nearly all actives have a fitted effect of over 30% in size
Menin MLL FP FL: qHTS Assay for Inhibitors Targeting the Menin-MLL Interaction in MLL Related Leukemias: Competition With Fluorescein Labeled MLL-derived Peptide; 290,000 tested, under 10 active; FP activity change, % at 61.4 µM; Fluorescence polarization, fluorescein-MLL peptide displacement from menin; AID 1766, 2009; active means well fitted curve in the direction sought with a large enough effect in the polarisation, not every such curve was filed as active; inconclusive means small, poorly fitted or top-dose-only effect, or effect the other way, or a change in a side signal; inactive means no such curve, though single readings can be large or run the other way; the % refers to the polarisation; further: % of control where 0% means no effect
MLL CXXC-DNA inh: qHTS Fluorescence Polarization Assay for Inhibitors of MLL CXXC domain - DNA interaction. Histone-lysine N-methyltransferase 2A (Homo sapiens), Q03164. MLL-CXXC / FITC-HOXA9 DNA fluorescence polarization. Potency, µM (top dose mostly 115 µM), for inactives: top-dose activity change, negative = inhibition, hits mostly inhibitors. 0.037% of 290,000 active; active means well fitted inhibition curve with a large enough effect in the polarisation, with a control signal flat, not every such curve was filed as active; inconclusive means small, poorly fitted or top-dose-only effect, or effect the other way, or a change in a side signal; inactive means no such curve, though single readings can be large or run the other way; the % refers to the polarisation; further: potency means the concentration at half of the fitted maximal effect
Target sequence (Q03164 whole entry, looked up, the tested form may be a part): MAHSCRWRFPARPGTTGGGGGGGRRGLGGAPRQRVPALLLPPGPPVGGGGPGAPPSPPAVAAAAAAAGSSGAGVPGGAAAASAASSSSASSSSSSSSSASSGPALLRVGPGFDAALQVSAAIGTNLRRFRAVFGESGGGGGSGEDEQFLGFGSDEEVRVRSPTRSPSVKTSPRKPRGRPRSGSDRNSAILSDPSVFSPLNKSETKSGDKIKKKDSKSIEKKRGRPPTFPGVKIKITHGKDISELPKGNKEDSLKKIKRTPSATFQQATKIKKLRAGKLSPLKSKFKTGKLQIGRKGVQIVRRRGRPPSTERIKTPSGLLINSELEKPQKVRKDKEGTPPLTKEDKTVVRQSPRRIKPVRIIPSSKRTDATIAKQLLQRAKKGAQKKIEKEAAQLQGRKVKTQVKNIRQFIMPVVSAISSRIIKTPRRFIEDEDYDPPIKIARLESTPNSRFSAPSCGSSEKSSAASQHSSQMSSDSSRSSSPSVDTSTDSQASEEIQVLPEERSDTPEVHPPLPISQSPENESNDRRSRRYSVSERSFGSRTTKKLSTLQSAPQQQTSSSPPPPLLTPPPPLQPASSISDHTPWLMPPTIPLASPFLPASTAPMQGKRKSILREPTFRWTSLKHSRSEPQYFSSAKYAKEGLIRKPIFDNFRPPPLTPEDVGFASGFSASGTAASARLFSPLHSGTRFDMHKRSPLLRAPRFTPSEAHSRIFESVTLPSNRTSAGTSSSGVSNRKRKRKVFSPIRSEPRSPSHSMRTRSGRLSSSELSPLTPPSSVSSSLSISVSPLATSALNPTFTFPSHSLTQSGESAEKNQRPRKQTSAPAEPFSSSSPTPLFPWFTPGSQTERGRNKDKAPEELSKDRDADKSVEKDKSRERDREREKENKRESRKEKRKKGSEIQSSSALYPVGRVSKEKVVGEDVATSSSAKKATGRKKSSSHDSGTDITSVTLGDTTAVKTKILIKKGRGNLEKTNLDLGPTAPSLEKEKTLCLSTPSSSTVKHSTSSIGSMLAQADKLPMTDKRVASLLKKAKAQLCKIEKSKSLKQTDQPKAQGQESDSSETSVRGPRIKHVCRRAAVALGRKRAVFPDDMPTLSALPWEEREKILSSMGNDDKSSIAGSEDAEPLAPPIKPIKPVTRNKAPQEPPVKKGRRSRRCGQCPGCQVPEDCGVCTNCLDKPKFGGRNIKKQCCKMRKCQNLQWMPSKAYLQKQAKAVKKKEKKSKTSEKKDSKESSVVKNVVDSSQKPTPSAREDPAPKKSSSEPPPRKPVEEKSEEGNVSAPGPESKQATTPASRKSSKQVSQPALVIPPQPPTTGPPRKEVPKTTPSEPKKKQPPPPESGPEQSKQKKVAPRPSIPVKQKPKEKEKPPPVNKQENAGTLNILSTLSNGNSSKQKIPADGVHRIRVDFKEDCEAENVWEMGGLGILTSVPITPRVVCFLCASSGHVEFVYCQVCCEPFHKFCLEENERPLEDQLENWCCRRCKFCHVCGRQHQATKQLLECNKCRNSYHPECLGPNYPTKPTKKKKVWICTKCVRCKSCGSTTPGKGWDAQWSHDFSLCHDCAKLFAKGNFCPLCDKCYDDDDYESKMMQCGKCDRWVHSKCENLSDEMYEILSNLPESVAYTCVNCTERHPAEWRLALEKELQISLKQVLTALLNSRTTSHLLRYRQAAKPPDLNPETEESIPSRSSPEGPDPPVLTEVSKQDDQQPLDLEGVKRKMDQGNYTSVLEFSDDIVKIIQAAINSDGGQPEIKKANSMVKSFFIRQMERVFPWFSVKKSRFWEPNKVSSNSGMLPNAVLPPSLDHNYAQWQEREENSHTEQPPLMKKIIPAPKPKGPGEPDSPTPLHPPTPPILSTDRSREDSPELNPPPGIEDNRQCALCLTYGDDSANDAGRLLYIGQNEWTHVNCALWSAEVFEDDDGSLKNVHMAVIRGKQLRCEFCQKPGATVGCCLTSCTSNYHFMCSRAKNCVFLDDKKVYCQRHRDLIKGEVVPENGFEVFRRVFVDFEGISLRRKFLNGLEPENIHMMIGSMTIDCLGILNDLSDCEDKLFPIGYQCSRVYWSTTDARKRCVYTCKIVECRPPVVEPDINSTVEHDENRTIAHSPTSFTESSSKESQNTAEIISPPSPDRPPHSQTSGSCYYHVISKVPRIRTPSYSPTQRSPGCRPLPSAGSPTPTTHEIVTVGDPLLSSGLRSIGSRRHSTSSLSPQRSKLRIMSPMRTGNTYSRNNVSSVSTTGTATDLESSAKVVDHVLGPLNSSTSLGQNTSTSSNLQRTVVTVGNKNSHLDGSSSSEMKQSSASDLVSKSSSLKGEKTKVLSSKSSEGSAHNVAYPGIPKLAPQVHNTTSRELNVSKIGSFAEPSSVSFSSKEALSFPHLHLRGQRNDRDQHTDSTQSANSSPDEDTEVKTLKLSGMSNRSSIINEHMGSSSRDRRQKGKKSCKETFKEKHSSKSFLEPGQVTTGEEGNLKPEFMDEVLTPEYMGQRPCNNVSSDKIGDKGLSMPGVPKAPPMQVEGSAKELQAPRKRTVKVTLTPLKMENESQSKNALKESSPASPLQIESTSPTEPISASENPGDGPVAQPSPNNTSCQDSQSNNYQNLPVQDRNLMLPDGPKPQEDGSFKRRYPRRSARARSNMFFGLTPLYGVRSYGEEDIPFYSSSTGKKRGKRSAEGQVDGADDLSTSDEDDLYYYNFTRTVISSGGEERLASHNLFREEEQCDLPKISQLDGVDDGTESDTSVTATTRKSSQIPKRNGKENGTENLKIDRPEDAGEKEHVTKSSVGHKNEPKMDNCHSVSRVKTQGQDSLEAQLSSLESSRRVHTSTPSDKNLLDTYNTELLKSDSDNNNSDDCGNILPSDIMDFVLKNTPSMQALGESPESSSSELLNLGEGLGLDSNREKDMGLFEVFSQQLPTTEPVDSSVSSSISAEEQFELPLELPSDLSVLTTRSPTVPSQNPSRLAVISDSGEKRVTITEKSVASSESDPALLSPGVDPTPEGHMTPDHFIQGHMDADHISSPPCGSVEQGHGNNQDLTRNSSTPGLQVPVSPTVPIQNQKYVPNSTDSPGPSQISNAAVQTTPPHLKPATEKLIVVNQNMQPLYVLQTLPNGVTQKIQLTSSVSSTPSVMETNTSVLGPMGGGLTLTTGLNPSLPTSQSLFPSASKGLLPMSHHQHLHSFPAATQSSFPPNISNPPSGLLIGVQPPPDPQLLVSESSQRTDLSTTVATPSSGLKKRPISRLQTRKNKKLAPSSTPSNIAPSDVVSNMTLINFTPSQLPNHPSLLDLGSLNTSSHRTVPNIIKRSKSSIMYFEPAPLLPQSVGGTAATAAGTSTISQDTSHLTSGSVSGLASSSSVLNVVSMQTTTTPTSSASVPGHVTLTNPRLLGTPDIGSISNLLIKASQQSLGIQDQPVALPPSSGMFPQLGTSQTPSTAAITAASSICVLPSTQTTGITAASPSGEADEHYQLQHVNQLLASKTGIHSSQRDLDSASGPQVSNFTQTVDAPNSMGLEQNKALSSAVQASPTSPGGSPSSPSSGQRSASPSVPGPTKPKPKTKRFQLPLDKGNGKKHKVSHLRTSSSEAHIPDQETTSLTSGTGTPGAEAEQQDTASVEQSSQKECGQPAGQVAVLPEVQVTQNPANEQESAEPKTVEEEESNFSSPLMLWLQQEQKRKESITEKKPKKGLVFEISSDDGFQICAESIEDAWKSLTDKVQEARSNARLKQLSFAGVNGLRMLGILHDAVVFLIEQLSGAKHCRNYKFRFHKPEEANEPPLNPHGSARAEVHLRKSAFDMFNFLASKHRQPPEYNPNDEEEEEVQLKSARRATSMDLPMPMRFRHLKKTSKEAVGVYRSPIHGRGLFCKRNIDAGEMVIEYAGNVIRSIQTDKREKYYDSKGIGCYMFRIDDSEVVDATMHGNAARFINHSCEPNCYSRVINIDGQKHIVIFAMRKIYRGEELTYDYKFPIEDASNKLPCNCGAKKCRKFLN
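Purified MLL-CXXC (added from a 7 uM solution) was preincubated 5 min at ambient with pinned compounds in 50 mM Tris-HCl pH 7.5, 50 mM NaCl, 1 mM DTT, 0.05% BSA. Fluorescein-labeled HOX-A9 DNA (50 nM solution) followed, 30 min, then polarization read.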
* = called active by the depositor; ? = inconclusive; · = not tested or not shown; ! = not confirmed by another sample; [ ] = dose if it differs, or a comment. Only a selection was taken, and hits are over-represented in it overall.

SMILES	Menin-MLL TR inh	RGS12 GoLoco inh	Menin MLL FP FL	MLL CXXC-DNA inh
Cc1ccc(N2C(=O)C3CC(c4ccccc4)=C4C5C=CC(C6C(=O)N(c7ccc(C)cc7C)C(=O)C56)C4C3C2=O)c(C)c1 (configuration not stated)	·	31.6µM*	0.8	12.0%
CC(C)[C@@H](OCc1ccccc1)[C@H](C)/C=N\O[C@@H](C)c1cn([C@H](CO)Cc2ccccc2)nn1	-19.2%[11.7 µM]	·	0.2[11.7 µM]	·
CC1=NN(c2ccc(C(=O)O)cc2)C(=O)/C1=C/c1ccc(-c2ccccc2F)o1	?	·	-13.7	?
Cc1ccc(-c2nc3ccccc3s2)cc1NC(=S)NC(=O)c1cccc2ccccc12	11.2µM*	0.6%	·	4.6%
CCSc1ccc2cc(OC)ccc2[n+]1CC	-22.1%	2.51µM*	-3.4	2.7%
O=C1CCC=C1C(O)c1ccc2c(c1)OCO2 (configuration not stated)	3.8%	-2.3%	0.7	·
Oc1cccc(Nc2c3ccccc3nc3ccccc23)c1	31.6µM*	·	-28.2	2.9%
CCOC(=O)Cn1c(C)[n+](C)c2cc(Cl)c(Cl)cc21	-3.4%	-1.1%	-1.9	0.2%
C=CC1=C(C)C2=NC1=CC1=NC(=CC3=NC(=CC4=NC(=C2)C(C)=C4CCC(=O)O)C(CCC(=O)O)=C3C)C(C=C)=C1C.[Zn]	?	5.62µM*	?	·
O=c1c(-c2ccccc2)nc2cnc(N3CCOCC3)nc2n1Cc1cccs1	-0.1%	-3.7%	?	·
CCC1OC2(C)OC(=N)C1(C#N)C(C#N)(C#N)C2c1ccccc1 (configuration not stated)	-7.1%	-31.7%	2.2	10.2%
Cc1cc(Nc2ccc(O)cc2)ccc1N	·	28.2µM*	·	·
CC(C)CO/N=C1/C[C@@H](O)[C@@H](O)[C@@H]2[C@H]3C(=O)N(c4ccc(F)cc4F)C(=O)[C@@H]3CC[C@H]12	-11.4%[11.7 µM]	·	-0.1[11.7 µM]	·
CCc1ccc(OCc2ccccc2C(=O)Nc2ccc3nc(C)cc(N)c3c2)cc1	-26.2%	9.4%	5.6	·
Cc1cc(=O)c2c(O)c3c(O)cc(O)c4c5c(O)cc(O)c6c(O)c7c(=O)cc(C)c8c1c2c(c34)c(c65)c78	?	4.47µM*	?	·
N#CCCn1c(=O)c(CCc2ccccc2)nc2cnc(N3CCOCC3)nc21	39.8µM*	18.2%	?	·
N=C1SC(c2ccccc2)C(=O)N1c1ncc(Cc2ccccc2Cl)s1 (configuration not stated)	14.1µM*	-5.1%	5.6	13.5%
Cc1c2cc(O)c(=O)cc-2oc2cc(O)c(O)cc12	?	7.94µM*	?	?
Cc1ccccc1NC(=O)c1cccc(S(=O)(=O)Nc2cccc(C(=O)O)c2)c1	27.0%	·	-2.0	-3.2%
NS(=O)(=O)c1cccc(NS(=O)(=O)c2ccc(/C=C/C(=O)OCC(=O)c3ccc(Br)cc3)cc2)c1	28.2µM*	11.1%	0.2	-12.7%
COc1ccccc1N=Nc1[nH]c2ccc(C)cc2c1O	?	3.55µM*	3.0	10.8%
O=C1c2ccccc2C(=O)c2c(NCCCN(CCO)CCO)cccc21	?	111.0%	-1.5	-12.2%
CNC(=O)[C@H](Cc1c[nH]c2ccccc12)NC(=O)[C@@H](CC(=O)NO)CC(C)C	8.9%	8.3%	1.4	0.5%
OC(COc1ccc(F)cc1)CN1CCN(CC(O)COc2ccc(F)cc2)CC1 (configuration not stated)	-16.5%	·	0.2	9.9%
CC(COc1ccc(/C=C/c2ccccc2)cc1)[N+](C)(C)C (configuration not stated)	-0.5%	10µM*	-0.9	8.2%
SMILES	Menin-MLL TR inh	RGS12 GoLoco inh	Menin MLL FP FL	MLL CXXC-DNA inh
COc1ccc(C=C2C(=O)c3ccccc3C2=O)cc1O	?	98.4%	20.6	?
CC(C)N1C(=O)CC2(CC[N+](C)(CCOC(=O)C(c3ccccc3)c3ccccc3)CC2)C1=O (configuration not stated)	-8.7%	11.2µM*	2.6	3.1%
C1CCCNCC1	·	22.4µM*	·	·
CC1Cc2c(COc3ccccc3)nc3c(c2CO1)CN(CCOc1ccccc1)CC3 (configuration not stated)	-0.5%[11.7 µM]	·	1.3[11.7 µM]	·
O=C1[C@H]2[C@H]3[C@H](O)[C@H](O)C/C(=N/OC[C@@H](O)COCc4ccco4)[C@@H]3CC[C@@H]2C(=O)N1Cc1ccccc1	7.0%[11.7 µM]	·	1.3[11.7 µM]	·
COc1ccc(-n2nc3cc(C)c(NC(=S)NC(=O)c4ccccc4C)cc3n2)cc1	22.4µM*	5.9%	2.4	2.7%
CCCCC/C=C\C/C=C\CCCCCCCC(=O)NC(C)C(=O)O (configuration not stated)	-0.4%	6.5%	-3.3	·
CC(=O)OCCn1c(C)[n+](CCOC(C)=O)c2cc(Cl)c(Cl)cc21	23.4%	12.6µM*	-1.2	-3.0%
CCC1OCCC=CC1C (configuration not stated)	-2.8%[11.7 µM]	·	-4.2[11.7 µM]	·
COc1ccc(C2CC(c3ccccc3)Oc3ccc(OC)cc32)cc1 (configuration not stated)	-8.3%	·	4.8	·
CCn1ccc2cc(OC)ccc2c1=S	?	9.4%	4.4	-0.7%
CC[N+]1(CC(O)COC2CC(C)CC(C)(C)C2)CCOCC1 (configuration not stated)	·	5.62µM*	0.8	-3.8%
CN(C)c1ccc(-c2cc(N(C)Cc3ccco3)ncn2)cc1	-0.7%	5.5%	9.9	·
COc1ccc(N2CCN(CC(O)COc3ccc(F)cc3)CC2)cc1 (configuration not stated)	20µM*	·	-17.4	-3.5%
COc1ccc(N2CCN(CC(O)COC(c3ccc(F)cc3)c3ccc(F)cc3)CC2)cc1 (configuration not stated)	17.8µM*	·	-13.6	23.8%
O=C(OCCN1CCOCC1)C(c1ccccc1)c1ccccc1	-8.7%	1.0%	0.1	10.9%
C[N+](C)(C)CCC(=O)c1cccc2ccccc12	?	25.1µM*!	2.9	26.6%
C1CNCCNCCCNCCNC1	-11.1%	9.5%	8.1	1.6%
CCn1c(C)[n+](CCOCC[n+]2c(C)n(CC)c3cc(Cl)c(Cl)cc32)c2cc(Cl)c(Cl)cc21	-12.2%	7.94µM*	0.7	-2.9%
COc1cc(/C=C2/SC(=O)NC2=O)ccc1OCc1ccccc1	?	·	-5.9	?
COc1ccc(OCC(O)CN2CCN(c3ccc(OC)cc3)CC2)cc1 (configuration not stated)	35.5µM*	·	-27.8	-5.7%
CC1(C)Oc2ccc3ccc(=O)oc3c2-c2cnoc21	2.8%	10µM*	0.9	14.8%

Source: PubChem
